Here are results for 13 molecules from paper PMC12864922, “TDP-43 directly inhibits mRNA accumulation in neurites through modulation of mRNA stability”.

B1: ENSMUSG00000061578.89|Ksr2 (ssRNA)
RNA: GGGAGUUCUACAGUCCGACGAUCGCUUCGAUAUCCGCAUGCUACAAACAUCUGAUUUUAGAGGUCCCAUUCCAAGAUGGAAGUCACCGGUUGCCGCUGAGCACACAAUUCUGAAGGACAGUAGGCAGUCCUGCAGGUCUUUUUUAGCACAGGGCCUCUCUGGGGACCAGUCCCUGGCCUUCACCCUUCUCCCAUUUUGUAAGAACACUGUUCUAACUCACCUCAUGCCCACGCUACCCUGGGCAACUGGAGAACACCAUAGCGUUUCAGCUGAUGUGACAUUUGGUGUGACCUUUACCAGUUCCUCUUGCGGUCGCACUAGUGUGGAAUUCUCGGGUGUCAAGG
B2: ENSMUSG00000090935.496|Synj2bp (ssRNA)
RNA: GGGAGUUCUACAGUCCGACGAUCGCUUCGAUAUCCGCAUGCUACUUCACAUAACUAAGCCAUUCAGUACUUUUUGAAACUGACUUAGUAACAGGAGUCAUUGUAAGCUCCAUAGAAGGCAAGACGCAUUCCACAUCUUGUCUUGACCAGCAGCACUCUGGAGGCCCAGUGUCUGCUACCCUUCUUGUAUCUGAUGGCAUGGGUAACAGCUCUGCCAUGGGCCUGCUUACUUCUAGUAUUCACCUCAGGGCUUGGAAAUUGGUUUUGAAAGGCUUUUAGACAUAGAAAGUAAAACUAAUGGCAACUCUUGCGGUCGCACUAGUGUGGAAUUCUCGGGUGUCAAGG
B3: ENSMUSG00000032194.286|Kank2 (ssRNA)
RNA: GGGAGUUCUACAGUCCGACGAUCGCUUCGAUAUCCGCAUGCUAGGAUGGGUGGACGGAUGAGUGUGGGGUGGGUGGAUGGAUAAAUGAGCAAUGGAUGAGAAACUGGGUUGGCUGGUGGGUAGAUGUCAUGAUGGAGUCUUUGCACGUGUAUGAAACAGAAAACCAAACUUCAGGACAGACAGCUGCUGGUGUCUCUGGAUGCUCACAGCCUAGGGCACAUUUGAAAGGUCGUGCUCUGAGCUGAGCCCUGAGUUCCAGCCUUGUAGCCAGCAAGGGAGUUUAUUUAAGGUUCUGGAAGCAUCCUCUUGCGGUCGCACUAGUGUGGAAUUCUCGGGUGUCAAGG
B4: ENSMUSG00000058297.13|Spock2 (ssRNA)
RNA: GGGAGUUCUACAGUCCGACGAUCGCUUCGAUAUCCGCAUGCUAGGCAGAUGAUGGAGGCUACAUCUGGUAGAUAGCCCUCGACGGCCUCGGCAGGCCAGGGUGCCGACGGCCAGAAAGACAGGCCAGAAGAGACCUGGACAACAGCAGGCAACUUAGCAAAUGGAUCCGGAAGUCAGUGCGGAGGACCCUGGCUCCAGUGGGGGAGGACUGGGGAGUGUGGCUUGUGUGUAUGUGUGAUAUGAGAUGUGUGUGUAUGAUGUGAGAUGUGAGUGUGUGAUGUGAGAUGUGUGUAUGUGAGAUGUCUCUUGCGGUCGCACUAGUGUGGAAUUCUCGGGUGUCAAGG
B5: ENSMUSG00000058297.13|Spock2|173:177;181:194;203:214;228:234;243:252 (ssRNA)
RNA: GGGAGUUCUACAGUCCGACGAUCGCUUCGAUAUCCGCAUGCUAGGCAGAUGAUGGAGGCUACAUCUGGUAGAUAGCCCUCGACGGCCUCGGCAGGCCAGGGUGCCGACGGCCAGAAAGACAGGCCAGAAGAGACCUGGACAACAGCAGGCAACUUAGCAAAUGGAUCCGGAAGUCAGUGCGGAGGACCCUGGCUCCAGUGGGGGAGGACUGGGGACACACGCUACACACAUACACACAUAUGAGAACACACACAUACAUGUGAGAUGUGACACACACAUGUGAGAACACACAUACUGAGAUGUCUCUUGCGGUCGCACUAGUGUGGAAUUCUCGGGUGUCAAGG
B6: ENSMUSG00000058297.17|Spock2 (ssRNA)
RNA: GGGAGUUCUACAGUCCGACGAUCGCUUCGAUAUCCGCAUGCUAGUAGAUAGCCCUCGACGGCCUCGGCAGGCCAGGGUGCCGACGGCCAGAAAGACAGGCCAGAAGAGACCUGGACAACAGCAGGCAACUUAGCAAAUGGAUCCGGAAGUCAGUGCGGAGGACCCUGGCUCCAGUGGGGGAGGACUGGGGAGUGUGGCUUGUGUGUAUGUGUGAUAUGAGAUGUGUGUGUAUGAUGUGAGAUGUGAGUGUGUGAUGUGAGAUGUGUGUAUGUGAGAUGUGUGUGUGUGUGUGUGUGUGUGUGACUCUUGCGGUCGCACUAGUGUGGAAUUCUCGGGUGUCAAGG
B7: ENSMUSG00000058297.4|Spock2|227:231;235:248 (ssRNA)
RNA: GGGAGUUCUACAGUCCGACGAUCGCUUCGAUAUCCGCAUGCUAGGAGACAGAAGAGGCAGGGGAGGAGGCCGAGGAGGAGGAGGGUGAGGCGGGUGAGGCAGAUGAUGGAGGCUACAUCUGGUAGAUAGCCCUCGACGGCCUCGGCAGGCCAGGGUGCCGACGGCCAGAAAGACAGGCCAGAAGAGACCUGGACAACAGCAGGCAACUUAGCAAAUGGAUCCGGAAGUCAGUGCGGAGGACCCUGGCUCCAGUGGGGGAGGACUGGGGACACACGCUACACACAUACACACAUAUGAGAUGUGCUCUUGCGGUCGCACUAGUGUGGAAUUCUCGGGUGUCAAGG
B8: ENSMUSG00000058297.10|Spock2|191:195;199:212;221:232;246:252 (ssRNA)
RNA: GGGAGUUCUACAGUCCGACGAUCGCUUCGAUAUCCGCAUGCUAGGAGGGUGAGGCGGGUGAGGCAGAUGAUGGAGGCUACAUCUGGUAGAUAGCCCUCGACGGCCUCGGCAGGCCAGGGUGCCGACGGCCAGAAAGACAGGCCAGAAGAGACCUGGACAACAGCAGGCAACUUAGCAAAUGGAUCCGGAAGUCAGUGCGGAGGACCCUGGCUCCAGUGGGGGAGGACUGGGGACACACGCUACACACAUACACACAUAUGAGAACACACACAUACAUGUGAGAUGUGACACACACAUGUGAGACUCUUGCGGUCGCACUAGUGUGGAAUUCUCGGGUGUCAAGG
B9: ENSMUSG00000058297.12|Spock2 (ssRNA)
RNA: GGGAGUUCUACAGUCCGACGAUCGCUUCGAUAUCCGCAUGCUAGGGUGAGGCAGAUGAUGGAGGCUACAUCUGGUAGAUAGCCCUCGACGGCCUCGGCAGGCCAGGGUGCCGACGGCCAGAAAGACAGGCCAGAAGAGACCUGGACAACAGCAGGCAACUUAGCAAAUGGAUCCGGAAGUCAGUGCGGAGGACCCUGGCUCCAGUGGGGGAGGACUGGGGAGUGUGGCUUGUGUGUAUGUGUGAUAUGAGAUGUGUGUGUAUGAUGUGAGAUGUGAGUGUGUGAUGUGAGAUGUGUGUAUGUGCUCUUGCGGUCGCACUAGUGUGGAAUUCUCGGGUGUCAAGG
B10: ENSMUSG00000058297.12|Spock2|179:183;187:200;209:220;234:240;249:258 (ssRNA)
RNA: GGGAGUUCUACAGUCCGACGAUCGCUUCGAUAUCCGCAUGCUAGGGUGAGGCAGAUGAUGGAGGCUACAUCUGGUAGAUAGCCCUCGACGGCCUCGGCAGGCCAGGGUGCCGACGGCCAGAAAGACAGGCCAGAAGAGACCUGGACAACAGCAGGCAACUUAGCAAAUGGAUCCGGAAGUCAGUGCGGAGGACCCUGGCUCCAGUGGGGGAGGACUGGGGACACACGCUACACACAUACACACAUAUGAGAACACACACAUACAUGUGAGAUGUGACACACACAUGUGAGAACACACAUACUGCUCUUGCGGUCGCACUAGUGUGGAAUUCUCGGGUGUCAAGG
B11: ENSMUSG00000058297.7|Spock2|209:213;217:230;239:250 (ssRNA)
RNA: GGGAGUUCUACAGUCCGACGAUCGCUUCGAUAUCCGCAUGCUAGGAGGAGGCCGAGGAGGAGGAGGGUGAGGCGGGUGAGGCAGAUGAUGGAGGCUACAUCUGGUAGAUAGCCCUCGACGGCCUCGGCAGGCCAGGGUGCCGACGGCCAGAAAGACAGGCCAGAAGAGACCUGGACAACAGCAGGCAACUUAGCAAAUGGAUCCGGAAGUCAGUGCGGAGGACCCUGGCUCCAGUGGGGGAGGACUGGGGACACACGCUACACACAUACACACAUAUGAGAACACACACAUACAUGUGAGAUGCUCUUGCGGUCGCACUAGUGUGGAAUUCUCGGGUGUCAAGG
B12: ENSMUSG00000058297.17|Spock2|149:153;157:170;179:190;204:210;219:228;234:259 (ssRNA)
RNA: GGGAGUUCUACAGUCCGACGAUCGCUUCGAUAUCCGCAUGCUAGUAGAUAGCCCUCGACGGCCUCGGCAGGCCAGGGUGCCGACGGCCAGAAAGACAGGCCAGAAGAGACCUGGACAACAGCAGGCAACUUAGCAAAUGGAUCCGGAAGUCAGUGCGGAGGACCCUGGCUCCAGUGGGGGAGGACUGGGGACACACGCUACACACAUACACACAUAUGAGAACACACACAUACAUGUGAGAUGUGACACACACAUGUGAGAACACACAUACUGAGAACACACACACACACACACACACACACACUCUUGCGGUCGCACUAGUGUGGAAUUCUCGGGUGUCAAGG
B13: ENSMUSG00000061578.285|Ksr2 (ssRNA)
RNA: GGGAGUUCUACAGUCCGACGAUCGCUUCGAUAUCCGCAUGCUAGGAUAUAUCUCUGUGGCCAGGGCUGGACUGAGACUGACCCCCUCCUACUAAGCAUCUUAGAGUUUCUCUUUUCUCUUUAAUUGCAUCAGGACCCCUUUGGUCCAUGUACCCCGGUCUCUGUCACAUGCCUUUGUAUCUUGGAGGAAGUAAGAGAGGAGAGAGCCAGGGAGGGCUGAAGCUCUGGGACCCUGAAGUGUCCCCCGGGAACUGGGACUCACUCAUCUUCUCCUGUUUGUAGCUCAAUGACCCAGUGGGUCACACUCUUGCGGUCGCACUAGUGUGGAAUUCUCGGGUGUCAAGG

In all, about 9,900 sequences were measured (“r (bound/input frequency ratio)”: median about 0.7, highest 2% from about 6.5 on). The entries come from a sample that favours the highest values as a whole.

TDP-43, sequence (Q13148 whole entry): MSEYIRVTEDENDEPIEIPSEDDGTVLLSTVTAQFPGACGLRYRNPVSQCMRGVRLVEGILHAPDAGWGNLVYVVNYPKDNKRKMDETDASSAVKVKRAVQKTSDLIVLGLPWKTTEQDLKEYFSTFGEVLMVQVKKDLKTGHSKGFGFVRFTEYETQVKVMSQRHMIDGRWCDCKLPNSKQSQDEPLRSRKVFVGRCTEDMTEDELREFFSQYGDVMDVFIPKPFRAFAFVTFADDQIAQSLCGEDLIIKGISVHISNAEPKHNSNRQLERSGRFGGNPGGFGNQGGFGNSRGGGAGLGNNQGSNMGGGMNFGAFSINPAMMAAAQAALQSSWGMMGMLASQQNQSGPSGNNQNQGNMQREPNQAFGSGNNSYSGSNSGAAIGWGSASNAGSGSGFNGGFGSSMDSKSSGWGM

For this test, the target named is TDP-43 (Homo sapiens, UniProt Q13148 1-414). Kind of test: RNA Bind-n-Seq with designed 260-mer pool; 25 mM Tris-HCl, 150 mM KCl, 3 mM MgCl2, BSA (printed 500 mg/mL), 20 units/mL SUPERase IN; pH not stated; 500 nM RNA pool, 1 h, 4 C; TDP-43 5, 50, 500 nM; high values mean tight binding. Particulars: protein: recombinant; tags: SBP (GST cleaved off with PreScission; pGEX-GST-SBP). The gist of the method:
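Duplicate measurements used two independent batches of recombinant SBP-tagged TDP-43, which was captured on streptavidin beads at 5, 50 or 500 nM. The beads were incubated with 500 nM of an in vitro-transcribed 260-nt 3′ UTR oligo pool for 1 h at 4 °C in 25 mM Tris-HCl, 150 mM KCl, 3 mM MgCl2, BSA and SUPERase IN. After washing, biotin elution, reverse transcription, PCR amplification and sequencing, binding was expressed as R: each oligo's normalized read abundance in the bound sample over its abundance in input.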
For B1, the binding signal is 0.288 R (bound/input frequency ratio). To B2 belongs 0.243 R (bound/input frequency ratio).

On to B3, for which the binding signal was 5.11 R (bound/input frequency ratio). For B4 the value was 7.72 R (bound/input frequency ratio). To B5 belongs 2.37 R (bound/input frequency ratio); to B6, 8.62 R (bound/input frequency ratio); to B7, 2.44 R (bound/input frequency ratio). For B8 the value was 2.04 R (bound/input frequency ratio). Regarding B9, the binding signal is 8.09 R (bound/input frequency ratio). For B10 the value was 2.28 R (bound/input frequency ratio); for B11, 2.55 R (bound/input frequency ratio). For B12 the value was 2.9 R (bound/input frequency ratio). For B13 the value was 0.368 R (bound/input frequency ratio).
